# Screens as filed in PubChem BioAssay.
# Rows were chosen to be rich in hits. Some 2.1% of all compounds tested hit in one or more screens of this group.
# EP2 antag = blocks the human prostaglandin E2 receptor EP2; C6 glioma cells expressing human EP2, cAMP TR-FRET; cells stimulated with saturating PGE2; inhibition, % at 25 µM; actives 0.52% (n = 260,000); AID 1422;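 active means percent inhibition above 40 after rounding to a whole number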;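 further: rat C6 glioma host cells with rolipram phosphodiesterase inhibitor present; the protocol text gives 20 µM as final concentration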
# Target sequence (P43116 whole entry, looked up): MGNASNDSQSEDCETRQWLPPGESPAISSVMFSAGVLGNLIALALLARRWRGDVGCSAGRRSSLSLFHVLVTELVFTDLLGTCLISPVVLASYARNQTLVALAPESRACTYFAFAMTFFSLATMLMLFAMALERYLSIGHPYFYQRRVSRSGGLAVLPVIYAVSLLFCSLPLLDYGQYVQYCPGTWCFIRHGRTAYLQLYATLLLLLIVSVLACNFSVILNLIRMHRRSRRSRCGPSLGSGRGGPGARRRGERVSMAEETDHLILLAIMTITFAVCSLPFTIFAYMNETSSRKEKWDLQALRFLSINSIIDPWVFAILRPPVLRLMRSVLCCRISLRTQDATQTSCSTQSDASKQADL
# GSH fluor = compound fluoresces at 488/530 nm on GSH beads. actives 0.25% (n = 190,000). fluorescence (KMESF) at 10 µM. GSH beads flow cytometry, compound fluorescence 488/530 nm; stronger effect = higher value; in the data active means fluorescence above about 89;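 further: glutathione beads carrying GST-tagged Bcl family fusion proteins plus one bare bead set; values are compound well signal with DMSO vehicle wells as background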
# Efa HMGR inh = E. faecalis class II HMG-CoA reductase inhibition; purified E. faecalis HMGR, NADPH absorbance 340 nm kinetic; inhibition, % at 10 µM; actives 0.41% (n = 190,000); AID 1066;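 active means inhibition above a set limit, the median over all tested compounds plus 3 SD, cut at about 9.5% in these data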;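 further: enzyme runs in reverse so mevalonate oxidation gives rising NADPH absorbance; 0% = complete reaction with DMSO and 100% = background rate lacking mevalonate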
# EP2 modulator = EP2 receptor (human) modulation | P43116 | EP2-expressing cells, cAMP HTRF FRET, PGE2 co-stimulation | induction, % at 25 µM | actives 0.83% (n = 260,000) | AID 940;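 active means compounds whose cAMP rise, as percent of the full-agonist control response, exceeds 60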;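 further: rat C6 glioma line stably carrying human EP2 under a CMV promoter; the protocol text gives 20 µM as final concentration; 100% = response of wells given 1 µM PGE2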
# Avidin bead fluor = avidin bead compound fluorescence profile. actives 0.38% (n = 220,000). fluorescence (KMESF) at 10 µM. Avidin beads, compound fluorescence 488/530 nm, flow cytometry; stronger effect = higher value; in the data active means fluorescence above about 47
# Numbers without * were called inactive; · = no result shown; ! = not confirmed by another sample.
SMILES,EP2 antag,GSH fluor,Efa HMGR inh,EP2 modulator,Avidin bead fluor
Brc1c(NC2=NCCN2)ccc2nccnc12,16.6,19,17.8*,20.3,7
COC(=O)/C(=C/c1c[nH]c2ccccc12)[N+](=O)[O-],140.6*,27,-4.8,-48.3,10
CC1(C)S[C@H]2[C@H](NC(=O)Cc3ccccc3)C(=O)N2[C@@H]1C(=O)O,49.4*,·,·,19.3,·
Cc1sc2nc(CN(C(=O)NC3CCCCC3)C3CCCC3)[nH]c(=O)c2c1C,23.2,16,1.5,28.2,56*
C[C@H](Cn1nnc2ccccc21)NC(=O)c1ccc(N2CCCCS2(=O)=O)cc1,7.5,·,·,-27.9,·
O=C1OC(c2ccc(O)c(-c3ccccc3)c2)(c2ccc(O)c(-c3ccccc3)c2)c2c(Cl)c(Cl)c(Cl)c(Cl)c21,46.9*,·,·,3.9,·
CC1=CC(C)(C)N2C(=O)C3(NCCc4c3[nH]c3ccccc43)c3cc(C)cc1c32 (stereo unspecified),4.3,·,·,-15.6,17
Cc1onc(-c2ccccc2)c1C(=O)NCc1ccco1,10.4,27,-1.5,-0.2,34
CN(C[C@H](Cc1ccccc1)N(C[C@@H](Cc1cccc2ccccc12)N(CCc1ccccc1)N=O)N=O)N=O,7.5,20,-1.4,20.5,4
CC(=O)Nc1ccc(NC(=O)c2cccc3c2-c2ccccc2C3=O)cc1,7.0,8,-3.9,-50.7,99*
Cn1c(=O)c(C(=O)CSc2ccccc2)c(N)n(Cc2ccccc2)c1=O,9.8,11,14.2*,-29.8,11
Nc1c(C(=O)Nc2ccccc2F)sc2nc3cc4c(cc3cc12)OCCO4,15.1,·,·,-85.2,·
CCn1c(SCC(=O)Nc2cccc(NC(=O)c3ccccc3)c2)nnc1-c1cccs1,9.0,·,·,-69.7,·
COc1cc(N2CCCC2)c(OC)cc1/C=C(/C#N)c1ccc(Br)cc1,11.9,74,-3.6,16.2,59*
CSC(SC)=C(C#N)C(=O)c1ccccc1,48.2*,·,·,-37.7,3
O=c1[nH]ncc(NCCc2ccccc2)c1Cl,8.6,13,3.2,11.8,13
Cc1ccc2[nH]c(=O)c(CN(Cc3ccco3)C(=O)Nc3ccccc3F)cc2c1,8.1,·,·,-52.4,·
CCC(c1nnnn1C1CCCCC1)N(Cc1cc2c(C)cc(C)cc2[nH]c1=O)C1CCCCC1 (stereo unspecified),20.3,·,·,38.7,·
Nc1cc(-c2cccs2)nn(CC(=O)N2CCC(Cc3ccccc3)CC2)c1=O,2.8,·,·,-1.3,·
O=C(O)CSc1cc(NS(=O)(=O)c2cccc3cccnc23)c2ccccc2c1O,11.4,·,·,-77.6,·
CC(C)(C)NC(=O)COC(=O)CCC(=O)c1ccc(F)cc1,89.4*,14,-0.2,-7.8,11
Cc1cccc(OCC(=O)N2CCOCC2)c1,8.5,11,-1.4,22.5,277*
Nc1cc2nc3ccccc3oc-2cc1=O,42.0*,·,·,-40.0,6
COc1ccc(-c2nc3c4ccccc4ccn3c2CN2CCCCC2)cc1,3.9,12,-2.4,42.9,24
CS(=O)(=O)N1CC=CC1C(=O)NCc1noc(-c2ccccc2)n1 (stereo unspecified),8.3,·,·,-49.1,·
SMILES,EP2 antag,GSH fluor,Efa HMGR inh,EP2 modulator,Avidin bead fluor
CC(=O)Nc1ccc(S(=O)(=O)N2CCCCC2c2cccnc2)cc1 (stereo unspecified),6.0,68,-1.4,-5.0,8
O=C(N1CCCC1)N1CCC[C@H]1Cn1nc(-c2ccc(F)cc2)ccc1=O,·,·,·,-5.7,·
O=C(C1c2ccccc2C(=O)N2CCc3ccccc3C12)N1CCN(Cc2ccccc2)CC1 (stereo unspecified),9.4,13,49.1*,23.5,36
CCC1(CC)C(=O)NC(=O)NC1=NCCc1ccc(O)cc1,12.2,14,1.0,2.2,75*
O=C(NCc1ccco1)C1CCCN(S(=O)(=O)c2ccc(Br)cc2)C1 (stereo unspecified),6.9,30,10.6*,5.4,11
COC(=O)c1c(NC(C)=O)sc2c1CCCC2,12.6,47,3.6,4.8,9
COc1ccc2[nH]c(=O)c(CN(C(=S)NC(C)c3ccccc3)C3CCCC3)cc2c1 (stereo unspecified),44.8*,·,·,5.4,·
CC(C)CCSc1nc2ccccc2[nH]1,7.7,14,-2.1,-24.4,10
O=C(CN1CCN(C(=O)c2ccco2)CC1)Nc1ccc2c(c1)OCCO2,17.5,36,-3.8,-4.6,223*
c1ccc(-c2nnsc2-c2nc3ccccc3[nH]2)cc1,5.6,18,12.1*,-42.7,6
COc1ccc(-c2nc3c4ccccc4ccn3c2CN2CCCCC2)cc1OC,9.4,·,·,64.0*,8
COc1ccc(N(CC(=O)N/N=C/c2ccc(OC3CSC3)cc2)S(=O)(=O)c2ccccc2)cc1,8.2,20,1.1,36.1,13
O=C(O)CNCc1nc2ccccc2[nH]1,12.1,·,·,-8.9,·
O=C(NC1CCCc2c1cnn2-c1ccc(F)cc1)C1CCCN1C(=O)C(F)(F)F (stereo unspecified),8.8,·,·,1.4,·
C/C(N)=C(/C#N)C(=O)COC(=O)c1ccc(C#N)cc1,4.2,10,-3.4,-10.4,9
C[C@H](NCCN(C)C)[C@@H]1CC[C@@H]2[C@H]3CCc4cc(O)ccc4[C@@H]3CC[C@]21C,53.0*,·,·,-32.9,·
Cc1ccc(C)c(NC(=O)c2cc(-c3ccccc3)nn2-c2ccccc2)c1,2.1,12,-5.8,63.5*,14
CCOC(=O)C1CCN(S(=O)(=O)c2ccc(OCC(=O)OC)c(Cl)c2)CC1,10.8,·,·,-88.4,·
Cc1ccc2nc(N(CCCN(C)C)C(=O)c3ccco3)sc2c1,1.3,232*,0.8,-27.2,252*
Cc1cccc(NC(=O)C2CC(=O)N(c3ccc(OC(C)C)cc3)C2)c1C (stereo unspecified),6.2,·,·,-48.1,·
CC[C@H](Cn1nc(-c2ccc(F)c(F)c2)ccc1=O)NC(=O)c1ccc2c(c1)OCCO2,·,·,·,-17.9,·
O=C1Nc2ccccc2N(O)N1c1ccc(S(=O)(=O)Nc2ccccn2)cc1,4.8,32,1.2,23.9,64*
COc1ccc(C2(NC(=O)Cc3nonc3C)CCCCC2)cc1,5.6,·,·,-44.5,·
COc1ccc(Nc2nc3ccccc3nc2-n2nc(C)cc2C)cc1,9.5,34,-2.5,65.3*,14
COc1ccc(-c2nc(-c3ccc(O)cc3O)cs2)cc1OC,82.2*,11,-3.1,-43.4,13
SMILES,EP2 antag,GSH fluor,Efa HMGR inh,EP2 modulator,Avidin bead fluor
CN(C)c1nc(SCC#N)nc(N(C)C)n1,6.0,26,-2.6,31.5,59*
Cc1cccc(N2CC(=O)N(c3cccc(C)c3)CC2=O)c1,7.9,6,-0.8,0.4,10
COc1ccccc1NC(=O)N(CCc1cccc(C)c1)Cc1cc2cccc(C)c2[nH]c1=O,11.0,·,·,29.3,·
COc1ccccc1OCCn1cc(C2C(C#N)=C(N)Oc3n[nH]c(C)c32)c2ccccc21 (stereo unspecified),9.4,·,·,-42.0,·
COc1cc(OC)c2c(=O)cc(-c3ccccc3)oc2c1,·,22,-6.5,-6.3,8
Nc1[nH]nc2nc3ccccc3cc12,4.3,8,10.1*,-16.5,14
N#Cc1cn(-c2ccccc2)nc1C(=O)c1ccccc1,15.4,38,-7.3,62.4*,7
